Several values for one entry are separate records, joined by “and”; a condition that tells them apart may be missing. Equal values may be shown once. Compounds without any hit were thinned out: in the full panel of roughly 83,000, 20% have a hit.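 Growth was measured after 48 h exposure to one concentration of compound in 96-well plates. Values under 10 count as active.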 Activity calls are given as the source filed them.
Experiments:
Assay in all cases: NCI-60 one-dose screen, 48 h (100 = growth as untreated, 0 = no growth, -100 = all killed)
Conditions in all cases: 10 µM unless noted
[1] = system: NCI-H23 lung
[2] = system: NCI-H226 lung
[3] = system: NCI-H322M lung
[4] = system: HOP-62 NSCLC
[5] = system: NCI-H460 lung
[6] = system: HOP-92 NSCLC
[7] = system: NCI-H522 lung
[8] = system: A549/ATCC NSCLC
[9] = system: 786-0 renal
[10] = system: COLO 205 colon
[11] = system: DU-145 prostate
[12] = system: K-562 leukemia
[13] = system: MALME-3M melanoma
[14] = system: MDA-MB-231 breast
[15] = system: RXF 393 renal
[16] = system: SF-268 CNS
[17] = system: SF-295 CNS
[18] = system: SF-539 CNS
[19] = system: UACC-257 melanoma
[20] = system: M14 melanoma

Measured: growth

[N-]=[N+]=CC(=O)CCC(=O)C=[N+]=[N-]
inactive: [1] 105% | [2] 100% | [3] 95.8% | [4] 92.6% | [5] 112% | [6] 90.6% | [7] 110% | [8] 113% | [9] 99.3% | [10] 117% | [11] 127% | [12] 83.9% | [13] 96.3% | [14] 103% | [15] 124% | [16] 121% | [17] 106% | [18] 88.3% | [19] 137% | [20] 102%

O=C(O)c1ccccc1N(CCO)CCCl
inactive: [1] 99% | [2] 102% | [3] 90.3% | [4] 95.1% | [5] 111% | [6] 79.3% | [7] 93.3% | [8] 98.1% | [9] 107% | [10] 100% | [11] 103% | [12] 100% | [13] 87.1% | [14] 112% | [15] 102% | [16] 103% | [17] 99.8% | [18] 84.6% | [19] 99%

CCCC1CCCCC12C(=O)NC(=O)NC2=O (configuration not stated)
inactive: [1] 97.2% and 101% | [2] 91.1% | [3] 105% and 94.3% | [4] 107% | [5] 101% and 109% | [6] 103% | [7] 95.5% and 89.7% | [8] 104% and 98.2% | [9] 102% and 96.6% | [10] 104% and 110% | [11] 104% and 109% | [12] 101% | [13] 86.4% and 112% | [14] 89.3% and 120% | [15] 104% and 110% | [16] 105% and 102% | [17] 95.5% and 108% | [18] 97.1% and 111% | [19] 103% and 94.1% | [20] 96.4% and 96.9%

CCCCS(=O)(=O)Cl
inactive: [1] 108% | [2] 100% | [3] 111% | [4] 122% | [5] 106% | [6] 97.4% | [7] 99.8% | [8] 109% | [9] 103% | [10] 109% | [11] 113% | [12] 107% | [13] 108% | [14] 111% | [15] 112% | [16] 108% | [17] 102% | [18] 99% | [19] 110%

COC(=O)[C@@H](C)C[C@H](Cc1ccccc1)NC(=O)c1cccc([C@@H](C[C@H](C(C)C)N(C)C(=O)[C@@H](NC(=O)[C@H]2CCCCN2C)C2CC2)OC(C)=O)n1
inactive: [1] 21% | [2] 22.8% | [3] 39.4% | [9] 20.8% | [13] 67.1% | [15] 23.4% | [16] 18.6% | [19] 36.4%
active: [4] 3.33% | [5] 7.3% | [6] 5.28% | [7] -11.3% | [8] 7.97% | [10] -69% | [11] 3.09% | [12] 6.15% | [14] -20.4% | [17] 3.47% | [18] -15%

O=[N+]([O-])c1ccc(OCc2ccc(S(=O)(=O)F)c(Cl)c2)c(Cl)c1
inactive: [1] 99.2% | [2] 93.4% | [3] 116% | [4] 106% | [5] 115% | [6] 77.5% | [7] 89.1% | [8] 110% | [9] 79.9% | [10] 101% | [11] 118% | [12] 99% | [13] 98.6% | [14] 85.9% | [15] 114% | [16] 95.8% | [17] 106% | [18] 93.6% | [19] 118% | [20] 96.9%

From PubChem BioAssay (NCI)
